From PubChem BioAssay (NCATS) come the findings set out here.

Inconclusive results are not listed. A number with no mark means an inactive call. The call rests on the fitted dose curve; in most records, active means well fitted inhibition curve with a large enough effect; inconclusive means small, poorly fitted or top-dose-only effect; inactive means flat fitted curve, though single readings scatter.
On the % scale 0 is the no-effect control and ±100 the full control effect.

Sequence of Calcium and integrin-binding protein 1 (Homo sapiens) (Q99828 whole entry, looked up): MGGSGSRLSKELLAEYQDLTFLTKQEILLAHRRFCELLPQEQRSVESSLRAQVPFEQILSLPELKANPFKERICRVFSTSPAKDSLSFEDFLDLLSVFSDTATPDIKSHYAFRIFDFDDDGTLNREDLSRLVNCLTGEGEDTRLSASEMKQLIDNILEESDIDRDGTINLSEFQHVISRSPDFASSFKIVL

The test concerns the target Calcium and integrin-binding protein 1 (Homo sapiens) (UniProt Q99828). Briefly: Primary qHTS for Identification of Calcium Integrin Binding Protein 1 (CIB1) Competitor (AID 1508620). Further: top concentration of the series differs between compounds. Particulars: CIB1-GST / FITC-alphaIIb peptide fluorescence polarization; series mostly up to 114 µM; activity change, negative = inhibition: at the top concentration. The method, boiled down:
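Fluorescence polarization competition: GST-tagged CIB1 (1 uM final) preincubated with compound 15 min at room temperature, then FITC-labelled alphaIIb peptide (100 nM final) added. After 15 min at room temperature, polarization read at Ex 480/Em 540.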
For orientation: qHTS replaces the single test concentration by a dilution series.
In the case of `COc1cccc(C2c3c(ncn(-c4cccc(C#N)c4)c3=N)Oc3ccc4ccccc4c32)c1` (stereo not given), the “activity change, negative = inhibition” value was 5.6%. Turning to `N#Cc1ccc(-c2ccc(CNc3ccc(N4CCC(C(F)(F)F)CC4)cc3)o2)cc1`, the “activity change, negative = inhibition” value was -4.07%. As to `Cc1cc2c(s1)c1cnn(Cc3ccc4ccccc4c3)c(=O)c1n2C`, the “activity change, negative = inhibition” value was 1.5%. For the compound `Cc1nc(C2=NC(c3ccccc3Cl)C3=C(CCCC3=O)N2)cs1` (stereo not given), the “activity change, negative = inhibition” value is -11.2%. As for `Cc1cc(C)nc(NC(=S)N2CCN(c3nc4ccccc4s3)CC2)c1`, the “activity change, negative = inhibition” value is -3.82%.
